IMPase Li inh: qHTS Assay for Identifying the Cell-Membrane Permeable IMPase Inhibitors: Potentiation with Lithium; CHO-M1 cells, IP1 TR-FRET (IP-One), carbachol + lithium; Potency, µM (highest dose often 59.4 µM), inactives show top-dose activity, negative = IMPase inhibition, usual class: inhibitors; 0.35% of 210,000 active;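 note: IP1 builds up when IMPase is blocked and the TR-FRET signal falls; plate controls were basal vehicle for no effect and high inhibitor control for full effect; nearly all actives have a fitted effect of over 50% in size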
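IP1 accumulation measured by competitive TR-FRET in lysed CHO-M1 cells after 30 min compound exposure at 37C, with a small lithium addition to potentiate weak responses. Hill-equation AC50 from ratio and donor-channel data.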
HTT aggregate: qHTS Multiplex Assay to Identify Dual Action Probes in a Cell Model of Huntington: Aggregate Formation (GFP); PC12 HttQ103-GFP aggregates, Acumen cytometry, 40 h; Potency, µM (doses to about 46.1 µM), inactives show at the top dose activity change, negative = inhibition, most hits filed as inhibitors; 1.1% of 220,000 active; note: % is set by controls: 0 for no effect and ±100 for the full control effect; nearly all actives have a fitted effect of over 60% in size
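Using laser scanning cytometry, GFP-positive aggregates were counted after lysis of PC12 cells induced with 100 nM tebufenozide to express HTT exon 1 Q103–GFP. Compounds were tested in titration.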
HTT ATP protect: qHTS Multiplex Assay to Identify Dual Action Probes in a Cell Model of Huntington: Cytoprotection (ATP). PC12 HTT-Q103 induced, cytoprotection, ATP luminescence, 40 h. Potency, µM (top dose mostly 56.4 µM), without a hit: cytoprotection (ATP increase), hits mostly activators. 0.14% of 230,000 active; note: % of control where 0% means no effect; nearly all actives have a fitted effect of over 45% in size
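Readout: ATPlite luminescence (ATP level). Model: stable PC12, inducible Htt exon1 Q103-GFP. Inducer: tebufenozide, 100 nM final. Compounds: dose series. No G418 in medium.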
NPSR antag: qHTS Assay for Antagonists of the Neuropeptide S Receptor: cAMP Signal Transduction; CHO-NPSR cells, cAMP TR-FRET, antagonist mode; Q6W5P4; 1% of 220,000 active; Potency, µM (series often up to 38.3 µM), inactives show top-dose activity change, negative = inhibition, most hits filed as inhibitors; AID 1461, 2008; note: % is set by controls: 0 for no effect and ±100 for the full control effect; nearly all actives have a fitted effect of over 50% in size
Target sequence (Q6W5P4 whole entry, looked up): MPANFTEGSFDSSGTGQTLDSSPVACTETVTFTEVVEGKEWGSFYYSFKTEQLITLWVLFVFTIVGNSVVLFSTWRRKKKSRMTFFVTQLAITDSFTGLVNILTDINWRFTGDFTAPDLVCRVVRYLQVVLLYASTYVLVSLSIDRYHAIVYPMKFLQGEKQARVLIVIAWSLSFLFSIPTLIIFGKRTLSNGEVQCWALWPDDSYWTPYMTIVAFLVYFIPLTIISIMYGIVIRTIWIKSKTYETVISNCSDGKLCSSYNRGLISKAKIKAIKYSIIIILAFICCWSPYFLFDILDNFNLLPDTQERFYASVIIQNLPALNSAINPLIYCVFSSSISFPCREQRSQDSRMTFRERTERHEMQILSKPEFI
ERK EGF inh: qHTS Assay for Inhibitors of the ERK Signaling Pathway using a Homogeneous Screening Assay; Stimulation with EGF. HEK293-V1b, EGF-stimulated phospho-ERK AlphaScreen. Potency, µM (top dose mostly 11.5 µM), inactives show top-dose activity change, negative = inhibition, usual class: inhibitors. 0.41% of 130,000 active. AID 1454, 2008;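 note: plate controls were stimulated vehicle wells for no effect and unstimulated vehicle basal for full effect; nearly all actives have a fitted effect of over 55% in size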
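Readout: AlphaScreen signal for phosphorylated ERK in lysed HEK293 cells stably expressing V1b. Stimulus 25 nM EGF, 5 min, following 30 min compound exposure. Data scaled to DMSO basal and full EGF activation.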
* hit, by the source's call; ? = inconclusive; · = no result shown; [ ] = another dose, or the depositor's remark. This is a sample that favours compounds with a hit; in the whole collection about 1.9% have one here. Calls come from the whole dose curve; as a rule, active = well fitted curve in the direction sought with a large enough effect; inconclusive = small, poorly fitted or top-dose-only effect, or another doubt; inactive = no such curve, though single readings can be large; an effect the other way counts as inactive or inconclusive. Potency is the fitted concentration of half-maximal effect.

SMILES	IMPase Li inh	HTT aggregate	HTT ATP protect	NPSR antag	ERK EGF inh
CCOc1ccc(C(CC(=O)O)NC(=O)c2sc3ccccc3c2Cl)cc1 (centres undefined)	8.91µM*	2.7%	-7.4%[10 µM]	?	8.5%
Cc1nc2[nH]c(=O)[nH]c(=O)c2[nH]1	18.1%	·	?	·	10.0%
N#CCCn1c(=O)c(-c2ccc(Cl)cc2)nc2cnc(OCc3ccccc3)nc21	17.6%	·	-1.2%	·	-14.6%
CCNc1ncc2nc(-c3ccccc3)c(=O)n(C)c2n1	?	·	-47.8%	·	·
CC(C)C[C@@H](CC(=O)N[C@@H](CCC(=O)O)CC(=O)O)NC(=O)[C@@H]1CNCC[C@H]1NC(=O)C[C@@H](NC(=O)C[C@H](Cc1ccccc1)NC(=O)[C@@H]1CNCC[C@H]1N)C(C)C	23.8%	·	-0.5%[1.9 µM]	·	0.5%
O=c1nc(N/N=C/c2ccccn2)cn[nH]1	13.9%	8.91µM*	-151.5%	-32.1%	-0.3%
COC(=O)NC(c1cccc(C)c1)C(C(C)=O)C(=O)OC (centres undefined)	·	·	6.6%[10 µM]	·	·
C[C@@H]1CC2(OC[C@]3(C)O[C@H]23)O[C@H]2C[C@@]3(C)[C@@H]4CC[C@H]5C(C)(C)C(O[C@@H]6OC[C@@H](O)[C@H](O)[C@H]6O)CC[C@@]56C[C@@]46CC[C@]3(C)[C@@H]12 (some centres undefined)	-14.9%	·	-22.0%	·	·
COc1ccc(-c2nc(-c3ccccc3)c(Nc3c(C)cccc3C)o2)cc1	2.6%	·	-46.1%	·	-4.1%
Cc1nc(SC2CCOC2=O)c2c(C)c(C)sc2n1 (centres undefined)	7.08µM*	13.2%	-4.9%	25.6%[46.1 µM]	·
Oc1c(C(Nc2ccccn2)c2ccccn2)ccc2cccnc12 (centres undefined)	3.3%[38.3 µM]	2.82µM*	2.3%	?	·
c1ccc2c(c1)CC/C2=N/Nc1nc2ccccc2[nH]1	31.0%	-12.4%	1.4%[10 µM]	7.94µM*	6.6%
N=c1c2c(-c3ccccc3)c(-c3ccccc3)n(Cc3ccco3)c2ncn1Cc1ccccc1	49.7%[38.3 µM]	?	-114.5%	10µM*	·
C#CCn1cc(/C=N/Nc2nc3ccccc3[nH]2)c2ccccc21	12.4%	-0.2%	10.5%[10 µM]	12.6µM*	25.1µM*
COc1ccccc1NC(=O)C1=C(C)NC(SCC(=O)c2ccc(C)cc2)=C(C#N)C1c1ccco1 (centres undefined)	?	?	-3.8%	6.31µM*	·
CC(C)Cn1cnc2c(c(-c3ccccc3)c(-c3ccccc3)n2Cc2ccco2)c1=N	42.7%[38.3 µM]	5.5%[9.22 µM]	-95.3%	?	·
Cc1cc(O)c(C(C)C)cc1NS(=O)(=O)c1ccccc1	11.4%[38.3 µM]	5.01µM*	5.5%[0.074 µM]	-5.2%[46.1 µM]	·
CCCCOc1ncnc2c1[nH]c1ccc(OCC)cc12	-12.8%[38.3 µM]	0.5%	-23.1%	1.4%[46.1 µM]	·
COc1ccc(-c2nc3cnc(Oc4ccccc4)nc3n(CCC#N)c2=O)cc1	10µM*	·	-34.8%	·	·
COc1ccc(CNC(=O)COC(=O)c2cc(-c3ccc(Cl)s3)nc3ccccc23)cc1	10µM*	7.1%	15.7%	10µM*	·
CCCCCCCCCCCCCCNCCO	·	-10.2%	-3.5%	·	·
CC(C)=NOc1cc(NC(=O)CCl)cc([N+](=O)[O-])c1	-3.5%	3.16µM*	·	-31.0%	-3.4%
N=c1c2c(-c3ccccc3)c(-c3ccccc3)n(Cc3ccco3)c2ncn1CCCn1ccnc1	19.2%	-13.9%	-0.4%[0.074 µM]	-16.6%	-6.2%
CCOC(=O)c1ccc(NC(=O)COc2cc3oc(=O)c(CC(C)O)c(C)c3cc2Cl)cc1 (centres undefined)	·	6.7%[9.22 µM]	4.1%[10 µM]	2.8%	8.4%[57.5 µM]
CCOc1ccc(C2C(C(=O)c3ccco3)=C(O)C(=O)N2Cc2cccnc2)cc1OC (centres undefined)	11.2µM*	-12.7%	15.6%	-3.9%[46.1 µM]	·
SMILES	IMPase Li inh	HTT aggregate	HTT ATP protect	NPSR antag	ERK EGF inh
O=c1cc(N2CCNCC2)oc2c(-c3ccccc3)cccc12	21.5%	·	·	·	·
CCCC(=O)O[C@]1(C(=O)COC(C)=O)CC[C@H]2[C@@H]3C[C@H](F)C4=CC(=O)C=C[C@]4(C)[C@@]3(F)[C@@H](O)C[C@@]21C	27.8%	-5.7%	·	2.51µM*	·
Cc1ccc(C)c(NC(=O)c2cc3ccccn3n2)c1	7.5%[38.3 µM]	-8.5%	-31.4%[10 µM]	-19.3%[46.1 µM]	·
CC(C)C1Cc2c(sc3[nH]c(=S)n(Cc4ccccc4)c(=O)c23)CO1 (centres undefined)	-10.9%[38.3 µM]	?	-53.9%	10µM*	·
COc1cc2c(Cc3c4c5c(cc(OC)c(OC)c5c5c(OC)c(OC)ccc35)CCN4C)c3c4c(cc(OC)c(OC)c4c2cc1OC)CCN3C	-2.2%	·	6.9%[1.9 µM]	·	-2.3%
CCOc1ccccc1NC1=CC(=O)CC(c2ccccc2)C1 (centres undefined)	-6.2%[38.3 µM]	-4.8%	-41.4%	1.26µM*	·
N#Cc1ccc(Oc2ccc(-c3nc4ccccc4nc3-c3ccccc3)cc2)cc1C#N	-1.7%	13.8%	14.1%[1.9 µM]	-27.2%	-4.7%
O=C1NC(c2ccc(Cl)cc2)Nc2ccccc21 (centres undefined)	-15.8%	-12.5%[9.22 µM]	-31.5%[10 µM]	-0.3%	?
O=C(/C=C/c1cccs1)Nc1nc(-c2ccccc2)cs1	34.5%[38.3 µM]	35.5µM*	-20.7%[10 µM]	-16.7%[46.1 µM]	·
COc1ccccc1NS(=O)(=O)c1cc(NC(=O)Nc2ccc(Cl)cc2Cl)ccc1N1CCCCC1	2.9%	25.1%	4.8%[10 µM]	-4.2%	-4.5%
COc1ccccc1C1C(C(=O)c2cc3ccccc3o2)=C(O)C(=O)N1CCN(C)C (centres undefined)	8.91µM*	?	-1.7%[0.074 µM]	16.8%[46.1 µM]	·
O=C(NNC(=S)Nc1ccc(Cl)cc1)c1ccccc1OC(F)F	2.1%	12.6µM*	·	-0.3%	4.2%
CC1(C)Cc2c(c(=S)nc(-c3ccccc3)n2CCO)CO1	11.6%[38.3 µM]	-26.3%	20µM*	2.3%[46.1 µM]	·
Cc1nc2ccccc2n1-c1nc(-c2ccco2)cc(C(F)(F)F)n1	18.1%[38.3 µM]	3.16µM*	-87.5%	-20.2%[46.1 µM]	·
COc1cc([N+](=O)[O-])cc2sc(NC(=O)C3CC3)nc12	22.4µM*	1.6%	-18.0%	?	2.1%
CC(C)Oc1ccc(C2C(C(=O)c3ccco3)=C(O)C(=O)N2Cc2cccnc2)cc1 (centres undefined)	?	-1.0%	3.7%[0.074 µM]	8.6%[46.1 µM]	·
CN1CCN(c2ncc3nc(CCc4ccccc4)c(=O)n(C4CC4)c3n2)CC1	9.6%	·	-65.7%	·	·
C=C1CCC2[C@](C)(CO)[C@H](O)CC[C@@]2(C)[C@@H]1C/C=C1/C(=O)OC[C@H]1O (some centres undefined)	9.7%	·	7.08µM*	·	-16.0%

Bioassay records from PubChem BioAssay.
